38 molecules from PubChem BioAssay (NCATS) can be followed below.

Several values for one entry are separate records, joined by “and”; a condition that tells them apart may be missing. Equal values may be shown once. Inconclusive results are not listed. Activity calls are given as the source filed them. The call rests on the fitted dose curve.
Potency means the concentration at half of the fitted maximal effect.

The nature of this test: Primary qHTS to identify inhibitors of SARS-CoV-2 cell entry (AID 1645846). Further: nearly all actives have a fitted effect of over 45% in size. The note with it: SARS-CoV-2 pseudovirus cell entry assay, luminescence; activity change, negative = inhibition: at 57.1 µM (top of the series) unless noted; series mostly up to 57.1 µM. The text has this: Assay Provider: Wei Zheng, Ph.D.
National Center for Advancing Translational Sciences, National Institute of Health, Rockville, MD.
SARS-CoV-2 spike protein, within the viral envelope, mediates viral attachment and infection of host cells. The SARS-CoV-2 spike protein specifically binds to the host receptor ACE2 (Angiotensin-converting enzyme 2). This interaction promotes endocytosis of the viral particle, additional events lead to viral-host cell membrane fusion and release of the viral contents, allowing viral replication.
While SARS-CoV-2 requires BSL-3 facilities for live virus work, pseudotyped partices (PP) that incorporate SARS-CoV-2 spike proteins without replication elements could facilitate studies on viral entry mechanisms in a BSL-2 setting. This PP cell entry assay could also enable screening of small molecule compound libraries in BSL-2 setting to identify inhibitors of SARS-CoV-2 cell entry.
PROTOCOL TABLE (format as described by Inglese J, Shamu CE and Guy RK. 2007)
SEQUENCE No. (e.g., 1, 2, 3, etc.); […] (e.g., Cells, Incubation, Reagent, etc.); VALUE and DESCRIPTION.
1. Cells. Seed 1500 HEK293-ACE2 cells (Expi293F with stable expression of human ACE2) in 2 uL/well media (DMEM, 10% FBS, 1x L-glutamine, 1x Pen/Strep, 1 ug/ml puromycin) in white 1536-well assay plates (Greiner #782073).
2. Incubation. Incubate at 37C with 5% CO2 overnight (~16 h).
3. Compounds. Dispense 23 nL/well compounds in DMSO via pin transfer.
4. Incubation. Incubate for 1 hr at 37C 5% CO2.
5. Reagent. Dispense 2 uL/well of SARS-CoV-2-S pseudotyped particles. [a] PPs are produced with murine leukemia virus pseudotyping. [b] SARS-CoV-2-S is Wuhan-Hu-1 sequence (BEI #NR-52420) with C-terminal 19 amino acid truncation.
6. Centrifuge. […]
7. Incubation. Incubate at for 48 hr at 37C 5% CO2
8. Centrifuge. Remove supernatant with gentle centrifugation using a Blue Washer (BlueCat Bio).
9. Reagent. Dispense 4 uL/well of Bright-Glo Luciferase detection reagent (Promega #E2620).
10. Incubation. Incubate for 5 min at room temperature.
11. Detection. Read luminescence signal (Viewlux plate reader, PerkinElmer). Data was normalized with wells containing SARS-CoV-2-S PP as 100%, and wells containing bald PP (no fusion protein) as 0%.
Background: Quantitative high-throughput screening tests each substance at several concentrations.
Take `Cn1c(NCCN(CCO)CCCc2ccc([N+](=O)[O-])cc2)cc(=O)n(C)c1=O`: the activity change, negative = inhibition was -16.7% and 1.27%.

`CCOC(=O)C(C)Oc1cccc2c(=O)n(CC(=O)Nc3ccc4c(c3)OCCO4)ccc12` (stereo not given): the activity change, negative = inhibition is -0.424%. For `CC(C)c1ccccc1Cc1cc(C(=O)Nc2ccc(S(=O)(=O)c3ccccc3C(C)(C)C)cc2)c(O)c(O)c1O`, the molecule was classed as inactive.

Turning to `[O-][n+]1cccc(/C(Cl)=N/OC[C@@H](O)CN2CCCCC2)c1`, the molecule was called inactive. On to `CC[C@H](Nc1ncnc2nc[nH]c12)c1nc2cccc(F)c2c(=O)n1-c1ccccc1`, for which the activity change, negative = inhibition is -11%. As to `Cn1cncc1[C@@](N)(c1ccc(Cl)cc1)c1ccc2c(c1)c(-c1cccc(Cl)c1)cc(=O)n2C`, the activity change, negative = inhibition is -13%. Consider `Nc1nc(Nc2ccc(S(N)(=O)=O)cc2)nn1C(=O)c1c(F)cccc1F`, for which the Potency is 1 µM (active). As for `CN(C)CC/C=C1/c2ccccc2COc2ccc(CC(=O)O)cc21`, the activity change, negative = inhibition was -14.5% and the outcome was inactive. For `CCOP(=O)(OCC)C(C)NC(=O)N(CCCl)N=O` (stereo not given) the same measures were -18.4% and “inactive”. Regarding `O=c1[nH]c2ccc(Cl)cc2c(N[C@@H]2CN3CCC2CC3)c1-c1nc2ccccc2[nH]1`, the activity change, negative = inhibition was -97.1%. As for `O=C(O)CC(O)C(=O)O` (stereo not given), the result was inactive. Consider `O=C(Nc1cc(Cl)cc2c1[nH]c1cnccc12)c1cccnc1`, for which the activity change, negative = inhibition is -24.6% [at 27.1 µM]. In the case of `COc1cccc(OC)c1-c1cc(C(=O)NC2(C(=O)O)C3CC4CC(C3)CC2C4)nn1-c1ccnc2cc(Cl)ccc12` (stereo not given), the result was inactive. For the molecule `O=C1CCCC2=C1C(c1[nH]ncc1Cl)N=C(Nc1nc3ccccc3o1)N2` (stereo not given), the activity change, negative = inhibition is -4.23%. Take `O=C(O)CCc1ccc(NCc2cccc(Oc3ccccc3)c2)cc1`: the activity change, negative = inhibition was -10.2%. Still for that read-out and setting: then `CCCCC(CC)COC(=O)/C=C/c1ccc(OC)cc1` (stereo not given), with -3.29%. Same read-out and setting: then `CCC(=O)O[C@@H]1C=C2CCC3C(CCC4(C)C3CC[C@@H]4OC(=O)CC)C2CC1` (stereo not given in full), with 4.26%; and `c1ccc(-c2nn3c(c2-c2ccnc4cc(OCCN5CCOCC5)ccc24)CCC3)nc1`, with 3.16%. `O=C(O)COc1ccccc1`: the outcome was inactive.

With `Fc1ccc(Cl)cc1-c1nc(Nc2ccncc2)c2nccnc2n1`, the activity change, negative = inhibition is -13.6%.

As for `O=C(N[C@H]1CN2CCC1CC2)c1ccc(Cl)cc1`, the activity change, negative = inhibition is 4.38%. Still for that read-out and setting: then `CC(C)(C)OC(=O)Nc1ccc(-c2cc(C(=O)NCCCCCCC(=O)NO)no2)cc1`, with -8.17%. As for `CS(=O)(=O)Oc1ccc2c(NC(N)=O)c(C(=O)c3ccc(Cl)cc3Cl)oc2c1`, the result was inactive. As to `CC(C)c1ccc2c(c1)c(SC(C)(C)C)c(CC(C)(C)C(=O)O)n2Cc1ccc(Cl)cc1`, the molecule was classed as inactive. As to `Cc1cccc(-c2[nH]ncc2-c2ccc3ncccc3n2)n1`, the activity change, negative = inhibition was -1.7%. On to `CC(=O)Oc1ccccc1C(=O)O`, for which the molecule was called inactive. Regarding `O=C(Nc1ccc(F)c(C(F)(F)F)c1)Nc1nnc(-c2ccncc2)s1`, the activity change, negative = inhibition is -21.1%. Still for that read-out and setting: the value for `C[C@@H]1CCN(C(=O)CC#N)C[C@@H]1N(C)c1ncnc2[nH]ccc12` was -1.42%. For `N#Cc1ccc(NC(=O)Nc2ccccc2Br)c2n[nH]nc12`, the molecule was called inactive.

With `CC(=O)Nc1ccc([C@H](C)C(=O)Nc2ncc(C(C)C)s2)cc1`, the Potency was 3.55 µM (active). With `Clc1ccccc1CN1CCc2sccc2C1`, the molecule was called inactive. Consider `Cc1c(C)c2c(c(C)c1OC(=O)c1cccnc1)CC[C@@](C)(CCC[C@H](C)CCC[C@H](C)CCCC(C)C)O2`, for which the molecule was classed as inactive. For `CC(C)(C)COc1ccc(-n2cc(C(=O)O)cn2)cc1C#N`, the activity change, negative = inhibition was -72.8%. Turning to `CC1(C)CCC(c2ccc(Cl)cc2)=C(CN2CCN(c3ccc(C(=O)NS(=O)(=O)c4ccc(N[C@H](CCN5CCOCC5)CSc5ccccc5)c(S(=O)(=O)C(F)(F)F)c4)cc3)CC2)C1`, the call was inactive. Turning to `C/C=C(/C)C(=O)O[C@H]1C(C)=C2[C@H]([C@@H]1OC(=O)CCCCCCC)[C@@](C)(OC(C)=O)C[C@H](OC(=O)CCC)[C@@]1(O)[C@H]2OC(=O)[C@@]1(C)O`, the Potency is 22.4 µM (active).

Regarding `O=C(O)CNC(=O)c1c(O)c2ccccc2n(Cc2ccccc2)c1=O`, the activity change, negative = inhibition stood at 2.25%. Same read-out and setting: then `CCN(CC)CCn1c(=O)c(Cc2ccc(OC)cc2)nc2ccccc21`, with -28.6%. Still for that read-out and setting: then `CCCCCCCc1ccc(CCc2cccc(O)c2C(=O)O)cc1`, with -27.4%.
